Experimental data taken from PubChem BioAssay AID624256 (NMMLSC, 2012).
Out of some 360,000 compounds screened, about 3,700 (1%) were called active. Another 2% or so got no clear call; they are omitted. This is one part of a sample in which actives are shown more often than they occur.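 How the source made its calls: active means normalized GFP-positive differentiation at or above the plate's own cutoff, the solvent-only control mean plus 3 SD; inconclusive means no clear call, values can overlap the other calls; inactive means the rest.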 Where a SMILES comes first, the peptide text is derived from it. The star is where a group is joined. OPac = O=C(CO*)c1ccccc1; Bz = O=C(c1ccccc1)*

Experiment: HoxA9-arrested leukemia cell differentiation promoters – flow cytometry, MLPCN library, primary screen (AID 624256);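 on GFP+ MAC1+ double positive: cells exposed to compound for four days before flow analysis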;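 on normalized GFP-positive differentiation: cells exposed to compound for four days before flow analysis; 0% = DMSO wells and 100% = fulvestrant positive control at 5 µM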
Conditions: ER-HoxA9 myeloid progenitors, lysozyme-GFP differentiation, at 10 µM; GFP+ MAC1+ double positive: measured here: differentiation confirmed by MAC1 staining, stronger effect = higher value; normalized GFP-positive differentiation: stronger effect = higher value

Structure (SMILES)	GFP+ MAC1+ double positive	outcome	normalized GFP-positive differentiation
COc1cccc(CNC(=O)[C@@H]2CCCN2C(=O)[C@@H]2CCCN2C(=O)c2ccccc2)c1	0.5%	inactive	–
COc1ccc2nc(N3CCN(C(=O)c4ccc([N+](=O)[O-])o4)CC3)sc2c1	7.3%	–	33.6% (active)
Cc1ccc(C)c(C(O)c2ncc(-c3cccc4ccccc34)[nH]2)c1 (stereo not drawn)	0.8%	inactive	–
Cc1cccc(OCC(=O)Nc2ccccc2F)c1	0.3%	inactive	–
CCC(c1nnnn1-c1ccc2c(c1)OCCO2)N1CCN(c2ccc(C(F)(F)F)cn2)CC1 (stereo not drawn)	0.4%	inactive	–
CN1C(=O)c2cccc3c(N)ccc(c23)C1=O	1.9%	–	96.2% (active)
COc1cnc(-c2ccccn2)nc1Oc1ccc(C(C)(C)C)cc1	12.1%	–	308% (active)
O=C1NC[C@H](CCCCN2C[C@H](Cc3ccc(O)cc3)N(CC3CCCCC3)C(=O)C2=O)N(CCc2ccccc2)C1=O	0.6%	inactive	–
CCOC(=O)N1CCN(C(=O)C[C@@H]2C[C@@]3(C(=O)OC)CCCCC=C3N(CCC3=CCCCC3)C2=O)CC1	1.2%	inactive	–
Cc1ccc(CSCC(=O)N(C)CC(=O)Nc2cccc(F)c2)cc1	1.2%	inactive	–
C=CCC[C@H](CCCCC)OC(=O)/C=C/[C@H](O)[C@@H](O)C[C@@H](O)CC=C	1.1%	inactive	–
CC(C)n1cnc2c(NCc3ccccc3)cc(OCC3CCN(C)CC3)cc21	8.3%	–	28.4% (active)
CC1CCCCN1C(=O)Cn1c(=O)oc2cc(S(=O)(=O)N3CCCCC3)ccc21 (stereo not drawn)	6.7%	–	53.2% (active)
COc1ccc(C(=O)C(OP(=O)(OC)OC)c2ccccc2OC)cc1 (stereo not drawn)	2%	inactive	–
Cc1cc(O)ccc1-c1cc(C(=O)NCc2cc(C(F)(F)F)cc(C(F)(F)F)c2)[nH]n1	0.4%	inactive	–
COc1ccc(C2(O)C(=O)Nc3ccccc32)cc1 (stereo not drawn)	0.4%	inactive	–
O=S1(=O)CC(N2CCN(CCO)CC2)CN1Cc1cn(Cc2cccc(Cl)c2)nn1 (stereo not drawn)	1.8%	inactive	–
Cc1ccc(C(=O)NC2CCCC(C)C2C)cc1S(=O)(=O)N1CCCCC1 (stereo not drawn)	2.2%	–	27.1% (active)
COc1cccc(CN(C)C(=O)CC[C@H]2O[C@@H](n3cnc4c(NC(=O)c5ccccc5)ncnc43)[C@H](O)[C@@H]2O)c1	0.5%	inactive	–
Cc1ccc2cccc([N+](=O)[O-])c2n1	0.8%	inactive	–
C[C@H](NC(=O)[C@@H]1CCCN1C(=O)[C@@H]1CCCN1C(=O)c1ccccc1)c1ccccc1	0.7%	inactive	–

Structure (SMILES)	GFP+ MAC1+ double positive	outcome	normalized GFP-positive differentiation
N#C/C(=C\C1=C(N2CCOCC2)C(=C\c2ccccc2)/CC1)C(=O)Nc1ccccc1F	11.3%	–	127% (active)
Cc1cc2nc(-c3ccc(F)cc3)c(Cc3ccsc3)n2c(C)c1Br	1.3%	inactive	–
Cc1ccc(C2CC(c3cccc(NS(C)(=O)=O)c3)=NN2S(C)(=O)=O)cc1 (stereo not drawn)	0.5%	inactive	–
CCCCc1c(-c2ccc(Cl)cc2)ncn1CCc1ccccc1OC	2.2%	inactive	–
COc1cc(NC(=O)c2cccs2)ccc1NC(=O)c1ccccc1Cl	0.6%	inactive	–
Nc1nc2ncccn2c1-c1ccccc1	2.1%	inactive	–
CC(C)C1C(=O)N(Cc2cn(CCC3OCCO3)nn2)CCS(=O)(=O)N1Cc1ccc(-c2ccccc2C(F)(F)F)cc1 (stereo not drawn)	1.5%	inactive	–
CC[n+]1cc(C)ccc1/C=C/c1ccc(N(C)C)cc1	14.3%	–	385% (active)
CCOC(=O)[C@H]1Nc2ccc(Cl)cc2[C@@H]2[C@H]1C1CC(c3ccccc31)N2C(=O)OCc1ccccc1 (stereo partly drawn)	1%	inactive	–
CN(Cc1cn(Cc2ccc(C(F)(F)F)cc2)nn1)C1CN(Cc2cn(Cc3ccc(C(F)(F)F)cc3)nn2)S(=O)(=O)C1 (stereo not drawn)	1.6%	inactive	–
O=c1c2c(-c3ccccc3)ccnc2[nH]n1-c1ccccc1	0.5%	inactive	–
O=C(CNC(=O)c1ccccc1)NCC(=O)OCC(=O)c1ccccc1 (Bz-Gly-Gly-OPac)	0.2%	inactive	–
COC(=O)c1ccc2nc(-c3ccccc3)c(Cc3ccc(OC)cc3C)n2c1	1.4%	inactive	–
COc1ccccc1N1CCN(C(=O)c2cc3c(-c4ccc(Cl)cc4)nn(C)c3s2)CC1	3.7%	inactive	–
O=C1Nc2cc(C(=O)N3CCN(c4ccc(F)cc4)CC3)ccc2NC1CSCc1cccc(F)c1 (stereo not drawn)	10.1%	–	56.9% (active)
CCOC(=O)C1=C(CN2CCc3ccccc32)NC(=O)NC1c1cc(C)ccc1C (stereo not drawn)	0.5%	inactive	–
CCc1nc2c(OCc3ccc(Cl)cc3Cl)cccn2c1N(C)C(=O)C(C)C	1.8%	inactive	–
CS(=O)(=O)N1CCN(c2ccc(C(=O)NC3C4CC5CC(C4)CC3C5)cc2[N+](=O)[O-])CC1 (stereo not drawn)	1%	inactive	–
Cc1cccc(CC2(O)C(=O)Nc3ccccc32)n1 (stereo not drawn)	29.8%	–	367% (active)
CC(C)(C)SCCNC(=O)c1cccc([N+](=O)[O-])c1	1.8%	inactive	–
OC(c1ccccc1)(c1ccccc1)C1CCN(CCCOc2ccccc2)CC1	0.9%	inactive	–

Structure (SMILES)	GFP+ MAC1+ double positive	outcome	normalized GFP-positive differentiation
Cn1c(=O)c2cc(NC(=O)NCCc3cccs3)ccc2n1Cc1cccc(C(F)(F)F)c1	1.6%	inactive	–
COc1c(C)cc(C(O)c2ncc(-c3cccc(C(F)(F)F)c3)[nH]2)cc1C (stereo not drawn)	1.2%	inactive	–
Cc1cc(Cl)ccc1-c1nc(NCCN(C)C)nc2ccsc12	1.3%	inactive	–
CC1(C)OC(=O)C2=C(C[C@@H](C3CC3)O[C@H]2CCc2cccc(Cl)c2)O1	0.7%	inactive	–
CCc1nc2c(OCC(N)=O)cccn2c1N(C)C(=O)c1ccc(OC)cc1	1.1%	inactive	–
c1ccc2cc3c(NCCN4CCOCC4)ccnc3cc2c1	8.7%	–	189% (active)
CCN(CC)c1ccc2cc(C(=O)O)c(=O)oc2c1	2.8%	–	30.9% (active)
COCCNc1ncnc2c1ncn2[C@H]1CN(CCN2CCOCC2)C[C@@H](CO)O1	1.1%	inactive	–
CCOC(=O)c1c(-c2ccc(-c3ccccc3)cc2)csc1NC(=O)CCC(=O)O	0.3%	inactive	–
CCCOC(=O)c1[nH]c2c(c1C)C(=O)CC(c1cc(OC)c(OC)c(OC)c1)C2 (stereo not drawn)	8.6%	–	37% (active)
CC(=O)c1ccc(S(=O)(=O)N2CCN(c3nc4c(C)c(C)ccc4cc3C#N)CC2)cc1	0.3%	inactive	–
COc1ccc(NC(=O)[C@H](NC(=O)[C@@H]2Cc3ccccc3CN2)c2ccccc2)cc1	3.2%	inactive	–
Cc1ccc(S(=O)(=O)c2nc(NCCCn3ccnc3)sc2Cl)cc1	0.5%	inactive	–
COc1ccc(/C=C(\C#N)C(=O)NCCCn2ccnc2)cc1	0.1%	inactive	–
Cc1cc(C)nc(SCc2nnc(SCC(=O)OC3CCCCC3)o2)n1	1.3%	inactive	–
COC(=O)C[C@@H]1C=C[C@@H](NC(=O)c2ccc3c(c2)OCO3)[C@@H](CO)O1	3.1%	inactive	–
O=C(Nc1ccc(Cl)cc1)c1csc([C@H]2C[C@H](O)[C@@H](CO)O2)n1	0.4%	inactive	–
Cc1c(-c2ccccc2)cn2c1-c1ccc(C)n1CC2	1.4%	–	31.7% (active)
CC(OC(=O)CCCc1c[nH]c2ccccc12)C(=O)Nc1ccc(S(N)(=O)=O)cc1 (stereo not drawn)	0.5%	inactive	–
COC(=O)C[C@@H]1C=C[C@@H](NS(=O)(=O)c2cccc(OC)c2)[C@@H](CO)O1	1.6%	inactive	–
COC(=O)[C@]12CCCCC=C1N(Cc1ccc(Cl)cc1Cl)C(=O)[C@H](CC(=O)NCc1cccc3ccccc13)C2	1.1%	inactive	–

Structure (SMILES)	GFP+ MAC1+ double positive	outcome	normalized GFP-positive differentiation
COc1cccc(/C=C2\SC(=S)N(CCCC(=O)N3CCOCC3)C2=O)c1	2.7%	–	19% (active)
O=C(CCC(=O)c1ccccc1)NCc1cccc(C(F)(F)F)c1	0.7%	inactive	–
O=C(NCc1ccccc1)C(c1ccc(F)cc1)N1CCN(C(=O)C2CCCO2)CC1 (stereo not drawn)	0.2%	inactive	–
COc1ccccc1/C=C/C=N/NC(=O)CN1CCN(Cc2ccccc2)CC1	0.2%	inactive	–
Cc1nc2c(OCC(=O)C(C)(C)C)cccn2c1N(C)Cc1cccs1	2.1%	inactive	–
O=C(Cc1c(O)c2ccccc2[nH]c1=O)NCc1ccccc1	0.1%	inactive	–
COC(=O)C1(C(=O)OC)C[C@H](c2ccccc2)N(Cc2ccccc2OC)[C@@H]1c1ccccc1	1.5%	inactive	–
CC1(C(=O)NS(=O)(=O)c2ccccc2Cl)CCN1C(=O)c1cccc(F)c1 (stereo not drawn)	0.8%	inactive	–
CCOC(=O)[C@]12CCC=C1N(Cc1ccco1)C(=O)[C@H](CC(=O)NCc1cccc(C(F)(F)F)c1)C2	1.6%	inactive	–
O=C(/C=C/c1ccccc1[N+](=O)[O-])OCC(=O)N1CCCC1	0.4%	inactive	–
O=C(c1ccc(Oc2ccc(Cl)cc2)c([N+](=O)[O-])c1)N1CCCC1	0.9%	inactive	–
COC(=O)COc1ccc2c(c1C)O/C(=C\c1ccco1)C2=O	0.6%	inactive	–
COC(=O)C[C@H]1C=C[C@@H](NS(=O)(=O)c2ccc(C)cc2)[C@@H](CO)O1	2.1%	inactive	–
CS(=O)(=O)c1ccc2c(c1)SC1=NC(=O)/C(=C/c3ccco3)C(=N)N12	6.9%	inactive	–
COc1ccc(-c2csc3ncnc(N4CCN(S(=O)(=O)c5ccccc5C#N)CC4)c23)cc1	1.7%	inactive	–
CC(C)Nc1nc(NCCOc2ccccc2Cl)c2sccc2n1	1%	inactive	–
COc1cccc(-c2nc3n(n2)C(c2ccccc2Cl)C(C(N)=O)=C(C)N3)c1 (stereo not drawn)	1.5%	inactive	–
CC1(C)OC(=O)C2=C(C[C@@H](C3CCCCC3)O[C@@H]2c2ccc(Cl)cc2)O1	0.8%	inactive	–
c1ccc(C[C@H]2CNCCN2CCC23CC4CC(CC(C4)C2)C3)cc1	4%	–	18.5% (active)
CCOC(=O)c1ccc(-c2ccc3ncnc(N(C)Cc4sccc4C)c3c2)o1	2%	inactive	–
CC(=O)c1c(C)[nH]c(C(=O)NCc2ccc(C)cc2)c1C	1.3%	inactive	–
